According to PubChem BioAssay AID1159580 (chemical genetic matrix, 2015):
“And” between values parts separate entries of the source, which are not always exact repeats. Identical values can stand only once. About 2,000 (36%) of roughly 5,500 compounds were called active. Inconclusive results (about 18%) are left out. Rule as the data show it: active = normalized growth mostly below about 0.91 (no sharp cut-off); inconclusive = no clear call, values can overlap the other calls; inactive = mostly above about 0.92. The list shows a part of the results.

Experiment: chemical genetic growth profiling, strain panel (AID 1159580);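 also: tested at 20 µM; growth read once vehicle control cultures reached saturation at 30 °C; 1 = growth at the plate median or of vehicle wells; lower values mean less growth of the strain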
Settings: S. cerevisiae deletion strains, growth OD

Measured: normalized growth

CC1O[C@@H](Oc2c(-c3ccc(O)c(O)c3)oc3cc(O)cc(O)c3c2=O)[C@H](O)[C@H](O)[C@H]1O (some centres not stated)
inactive: locus YAL013W, strain DEP1, stronger effect = lower value 1 | locus YAL021C, strain ccr4, stronger effect = lower value 1 | locus YAL026C, strain drs2, stronger effect = lower value 0.996 | locus YAL030W, strain snc1, stronger effect = lower value 0.999 | locus YBL061C, strain skt5, stronger effect = lower value 0.993 | locus YBR009C, strain hhf1, stronger effect = lower value 0.99 | locus YBR021W, strain FUR4, stronger effect = lower value 1.01 | locus YBR023C, strain chs3, stronger effect = lower value 0.995 | locus YBR171W, strain sec66, stronger effect = lower value 0.971 | locus YBR229C, strain ROT2, stronger effect = lower value 1 | locus YBR231C, strain swc5, stronger effect = lower value 0.985 | locus YBR279W, strain paf1, stronger effect = lower value 0.995 | locus YCL011C, strain gbp2, stronger effect = lower value 0.997 | locus YCL016C, strain dcc1, stronger effect = lower value 0.993 | locus YCL029C, strain bik1, stronger effect = lower value 0.978 | locus YCL061C, strain MRC1, stronger effect = lower value 0.985 | locus YCL069W, strain vba3, stronger effect = lower value 0.991 | locus YCR088W, strain abp1, stronger effect = lower value 0.985 | locus YDL005C, strain med2, stronger effect = lower value 0.979 | locus YDL035C, strain GPR1, stronger effect = lower value 1 | locus YDL040C, strain nat1, stronger effect = lower value 0.984 | locus YDL074C, strain BRE1, stronger effect = lower value 0.965 | locus YDL101C, strain DUN1, stronger effect = lower value 0.991 | locus YDL134C, strain PPH21, stronger effect = lower value 1 | locus YDL185W, strain tfp1, stronger effect = lower value 0.956 | locus YDL192W, strain arf1, stronger effect = lower value 0.985 | locus YDR001C, strain nth1, stronger effect = lower value 0.999 | locus YDR069C, strain doa4, stronger effect = lower value 0.985 | locus YDR101C, strain arx1, stronger effect = lower value 0.999 | locus YDR137W, strain rgp1, stronger effect = lower value 1.01 | locus YDR150W, strain NUM1, stronger effect = lower value 0.998 | locus YDR159W, strain sac3, stronger effect = lower value 0.97 | locus YDR162C, strain NBP2, stronger effect = lower value 1 | locus YDR195W, strain ref2 0.967 | locus YDR297W, strain sur2, stronger effect = lower value 0.987 | locus YDR318W, strain mcm21, stronger effect = lower value 0.986 | locus YDR334W, strain swr1, stronger effect = lower value 0.995 | locus YDR335W, strain msn5, stronger effect = lower value 1 | locus YDR388W, stronger effect = lower value 0.994 | locus YDR392W, strain spt3, stronger effect = lower value 0.98 | locus YDR502C, strain sam2, stronger effect = lower value 1.01 | locus YEL003W, strain gim4, stronger effect = lower value 0.994 | locus YEL037C, strain rad23, stronger effect = lower value 0.997 | locus YEL061C, strain CIN8 (second series), stronger effect = lower value 0.995 | locus YEL061C, strain CIN8, stronger effect = lower value 0.996 | locus YER015W, strain faa2, stronger effect = lower value 0.973 | locus YER016W, strain bim1, stronger effect = lower value 0.994 | locus YER110C, stronger effect = lower value 0.993 | locus YER111C, strain swi4, stronger effect = lower value 0.997 | locus YER155C, strain BEM2 (second series), stronger effect = lower value 0.982 | locus YER155C, strain BEM2, stronger effect = lower value 0.995 | locus YER167W, strain BCK2, stronger effect = lower value 0.999 | locus YFR010W, strain ubp6, stronger effect = lower value 0.988 | locus YGL078C, strain dbp3, stronger effect = lower value 0.992 | locus YGL086W, strain mad1, stronger effect = lower value 1.03 | locus YGL167C, strain pmr1, stronger effect = lower value 0.99 | locus YGL173C, strain kem1, stronger effect = lower value 0.979 | locus YGL227W, strain vid30, stronger effect = lower value 0.979 | locus YGL240W, strain doc1, stronger effect = lower value 0.976 | locus YGL248W, strain PDE1, stronger effect = lower value 1 | locus YGL253W, strain hxk2, stronger effect = lower value 0.985 | locus YGR078C, strain PAC10, stronger effect = lower value 0.98 | locus YGR135W, strain pre9, stronger effect = lower value 0.989 | locus YGR229C, strain SMI1, stronger effect = lower value 1 | locus YGR252W, strain gcn5, stronger effect = lower value 1.18 | locus YHR013C, strain ard1, stronger effect = lower value 0.982 | locus YHR027C, strain rpn1, stronger effect = lower value 0.988 | locus YHR030C, strain SLT2, stronger effect = lower value 0.997 and 0.954 | locus YHR079C, strain IRE1 (second series), stronger effect = lower value 0.989 | locus YHR079C, strain IRE1, stronger effect = lower value 0.962 | locus YHR094C, strain hxt1, stronger effect = lower value 0.982 | locus YHR129C, strain ARP1, stronger effect = lower value 0.987 | locus YHR142W, strain chs7, stronger effect = lower value 0.995 | locus YHR200W, strain rpn10, stronger effect = lower value 0.986 | locus YIL066C, strain RNR3, stronger effect = lower value 1 | locus YIL073C, strain SPO22, stronger effect = lower value 0.95 | locus YIL125W, strain kgd1, stronger effect = lower value 0.987 | locus YIR030C, strain dcg1, stronger effect = lower value 0.991 | locus YJL092W, strain hpr5, stronger effect = lower value 0.985 | locus YJL095W, strain BCK1 (second series), stronger effect = lower value 0.998 | locus YJL095W, strain BCK1, stronger effect = lower value 0.952 and 0.984 | locus YJL115W, strain asf1, stronger effect = lower value 0.991 | locus YJL129C, strain trk1, stronger effect = lower value 1 | locus YJL134W, strain LCB3, stronger effect = lower value 0.997 | locus YJL154C, strain vps35, stronger effect = lower value 0.993 | locus YJL164C, strain tpk1, stronger effect = lower value 0.984 | locus YJL166W, strain qcr8, stronger effect = lower value 0.994 | locus YJL168C, strain set2, stronger effect = lower value 0.996 | locus YJL187C, strain SWE1 (second series), stronger effect = lower value 0.988 | locus YJL187C, strain SWE1, stronger effect = lower value 0.989 | locus YJR043C, strain POL32, stronger effect = lower value 0.987 | locus YJR066W, strain TOR1, stronger effect = lower value 0.922
